# Measured potencies and affinities stand elsewhere. A number with no mark means an inactive call.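 Rule for the calls: active = viability loss with half-max dose at or under ten times the top valid dose tested; inconclusive = flat 30 to 70% loss, or poor curve fit; inactive = flat within 30%, weak potency, or gain.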
# Experiment: DRD BJ cell killing, Ras synthetic lethality – DRD BJ fibroblasts, HRASV12, dry powder, dose response (AID 493049)
# Details: DRD engineered BJ fibroblasts (HRASV12) viability, Alamar Blue, 48 h; series mostly up to 45 µM; activity change, negative = viability loss: at the top concentration
row,SMILES,"activity change, negative = viability loss"
1,O=C(c1[nH]ncc1[N+](=O)[O-])N1CCN(C(c2ccccc2)c2ccccc2)CC1,-3.84%
2,CCC(=O)N(c1ccc(OC)c(Cl)c1)C(C(=O)NCCc1ccccc1)c1cccs1 (stereo unspecified),-1.22%
3,COCC(=O)N(c1ccc(OC)c(Cl)c1)C(C(=O)NCCc1ccccc1)c1cccs1 (stereo unspecified),-0.438%
4,COc1ccc(N(C(=O)[C@@H](C)Cl)C(C(=O)NCCc2ccccc2)c2cccs2)cc1Cl (stereo partly specified),-1.66%
5,COc1ccc(N(C(=O)CO)C(C(=O)NCCc2ccccc2)c2cccs2)cc1Cl (stereo unspecified),2.17%
6,COc1ccc(N(C(=O)CSc2ncccn2)C(C(=O)NCCc2ccccc2)c2cccs2)cc1Cl (stereo unspecified),-2.6% [at 38 µM]

# Source: PubChem BioAssay AID493049 (Broad Institute, 2011)
